According to PubChem BioAssay (NCI):
Compounds without any hit were thinned out: in the full panel of roughly 83,000, 20% have a hit.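 Single-dose data. Exposure time 48 hours. Values below 10 considered active.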 Active and inactive are the calls of the source. Where a SMILES comes first, the peptide text is derived from it. [ ]: non-standard residue; d: D form. ξ: configuration not given here. ξD = NC(CC(=O)O)C(=O)O

Assays:
Test in all cases: NCI-60 one-dose screen, 48 h (100 = growth as untreated, 0 = no growth, -100 = all killed)
Conditions in all cases: 10 µM unless noted
BT-549 breast = test system: BT-549 breast
MDA-MB-435 melanoma = test system: MDA-MB-435 melanoma
SW-620 colon = test system: SW-620 colon
MCF7 breast = test system: MCF7 breast
HCT-116 colon = test system: HCT-116 colon
HCC-2998 colon = test system: HCC-2998 colon
KM12 colon = test system: KM12 colon
T-47D breast = test system: T-47D breast

Measured: growth

CCOC(=O)C1=C(C(=O)c2ccccc2)C(c2cccc([N+](=O)[O-])c2)C(C(=O)c2ccccc2)=C(C(=O)OCC)N1
inactive: BT-549 breast 89.9% | MDA-MB-435 melanoma 91.6% | SW-620 colon 70.2% | MCF7 breast 13% | HCT-116 colon 37.5% | HCC-2998 colon 105% | KM12 colon 75.8%

CC(C)(C)CC(C)(C)c1ccc(OCCOCCSC(=N)N)cc1
inactive: BT-549 breast 28% | KM12 colon 36.9%
active: MDA-MB-435 melanoma -64.8% | SW-620 colon -2.39% | MCF7 breast 4.55% | HCT-116 colon -65% | HCC-2998 colon -32.3%

N#C/C(=N\Nc1ccc(Cl)cc1)C(=O)C1CC1
inactive: BT-549 breast 40.2% | MDA-MB-435 melanoma 41% | SW-620 colon 63.1% | MCF7 breast 51.7% | HCT-116 colon 63.9% | HCC-2998 colon 72.1% | KM12 colon 56.2%

CCCCCCCCCCCC[S+](C)CC(=O)[O-] (centres undefined)
active: BT-549 breast -29.2%
inactive: MDA-MB-435 melanoma 47.2% | SW-620 colon 69.9% | MCF7 breast 58.2% | HCT-116 colon 45.5% | HCC-2998 colon 34.4% | KM12 colon 30.7%

Oc1ccccc1N=Cc1ccccc1
inactive: BT-549 breast 79.7% | MDA-MB-435 melanoma 87% | SW-620 colon 85.1% | MCF7 breast 74.3% | HCT-116 colon 69.4% | HCC-2998 colon 100% | KM12 colon 74.1%

O=C(/C(Cl)=N/O)c1ccc(-c2ccccc2)cc1
inactive: BT-549 breast 94.7% | MDA-MB-435 melanoma 114% | SW-620 colon 110% | MCF7 breast 89.5% | HCT-116 colon 113% | HCC-2998 colon 105% | KM12 colon 108%

Oc1c(C(Nc2ccccc2)c2ccccc2)ccc2cccnc12 (centres undefined)
inactive: BT-549 breast 49.8% | MDA-MB-435 melanoma 23.8% | SW-620 colon 45.1% | MCF7 breast 16.3% | HCT-116 colon 19.3% | HCC-2998 colon 44.9% | KM12 colon 32.5%

Oc1ccc2ccccc2c1N=Nc1ccccn1
inactive: T-47D breast 12.7% | MDA-MB-435 melanoma 49.9% | HCC-2998 colon 45.2% | KM12 colon 34.4%
active: MCF7 breast 0.0702% | HCT-116 colon 1.41%

CCOC(=O)c1c(C)[nH]c2ccc(O)cc12
inactive: MDA-MB-435 melanoma 100% | SW-620 colon 105% | MCF7 breast 83.4% | HCT-116 colon 103% | HCC-2998 colon 107% | KM12 colon 86.4%

O=C/C=C/c1ccc([N+](=O)[O-])cc1
inactive: BT-549 breast 116% | MDA-MB-435 melanoma 108% | SW-620 colon 106% | MCF7 breast 90.3% | HCT-116 colon 80.6% | HCC-2998 colon 95.8% | KM12 colon 101%

Oc1ccc2ccccc2c1N=Nc1nccs1
inactive: T-47D breast 15.5% | MDA-MB-435 melanoma 35.3% | SW-620 colon 24.7% | MCF7 breast 17.1% | KM12 colon 25%
active: HCT-116 colon -20.8% | HCC-2998 colon -5.47%

NCC(=O)NC(CC(=O)O)C(=O)O (centres undefined) (H-Gly-[ξD]-OH)
inactive: BT-549 breast 102% | MDA-MB-435 melanoma 99.5% | SW-620 colon 98.9% | MCF7 breast 100% | HCT-116 colon 106% | HCC-2998 colon 110% | KM12 colon 107%

CC(=O)N1CC(=O)NC1=S
inactive: BT-549 breast 103% | MDA-MB-435 melanoma 98.3% | SW-620 colon 102% | MCF7 breast 94.1% | HCT-116 colon 102% | HCC-2998 colon 95% | KM12 colon 103%

c1ccc(-c2cccc(-c3ccccn3)n2)nc1
active: HCT-116 colon 6.59%
inactive: T-47D breast 38.1% | MDA-MB-435 melanoma 33.9% | SW-620 colon 29.6% | MCF7 breast 14.1% | HCC-2998 colon 18.7% | KM12 colon 27.6%

Cc1cc2nc(CC(=O)c3ccncc3)c(=O)[nH]c2cc1C
inactive: BT-549 breast 88.9% | MDA-MB-435 melanoma 107% | SW-620 colon 103% | MCF7 breast 88.5% | HCT-116 colon 88.5% | HCC-2998 colon 102% | KM12 colon 103%

CCOC(=O)NC(/C=C/c1ccccc1)NC(=O)OCC
inactive: BT-549 breast 107% | MDA-MB-435 melanoma 106% | SW-620 colon 100% | MCF7 breast 101% | HCT-116 colon 93.6% | HCC-2998 colon 112% | KM12 colon 107%

Nc1nc(-c2ccccc2)nc(N)c1N=O
active: SW-620 colon 1.65%
inactive: BT-549 breast 56.3% | MDA-MB-435 melanoma 46.7% | HCT-116 colon 51.6% | HCC-2998 colon 103% | KM12 colon 58.8%

O=C(Cc1nc2cc(Cl)c(Cl)cc2nc1CC(=O)c1cccnc1)c1cccnc1
inactive: MDA-MB-435 melanoma 75.9% | SW-620 colon 90.3% | MCF7 breast 29.6% | HCT-116 colon 52.7% | HCC-2998 colon 115% | KM12 colon 85.9%
active: BT-549 breast 2.99%

CCCCCCCCC(=O)OCCCC(CCC(CCC1CCCO1)OC(=O)CCCCCCCC)OC(=O)CCCCCCCC (centres undefined)
inactive: BT-549 breast 92.7% | MDA-MB-435 melanoma 104% | SW-620 colon 99.8% | MCF7 breast 100% | HCT-116 colon 92.4% | HCC-2998 colon 123% | KM12 colon 103%

Nc1ccc(C(=O)/C=C/c2ccccc2)cc1
inactive: BT-549 breast 61.1% | MDA-MB-435 melanoma 96.8% | SW-620 colon 103% | MCF7 breast 73.3% | HCT-116 colon 60.3% | HCC-2998 colon 100% | KM12 colon 74.2%

COc1ccc2nc3cc(Cl)ccc3c(NCCCCCN3CCCCC3)c2c1
inactive: BT-549 breast 19%
active: MDA-MB-435 melanoma -92% | SW-620 colon -27.4% | HCT-116 colon -61.5% | HCC-2998 colon -76.7% | KM12 colon -12.8%

NNc1cccc([N+](=O)[O-])c1
inactive: BT-549 breast 93.6% | MDA-MB-435 melanoma 86.8% | SW-620 colon 63.2% | MCF7 breast 106% | HCT-116 colon 70.4% | HCC-2998 colon 110% | KM12 colon 52.5%

O=[N+]([O-])c1ccc(Oc2ccccc2Cl)c([N+](=O)[O-])c1
inactive: MDA-MB-435 melanoma 81.5% | SW-620 colon 39.9% | MCF7 breast 89.4% | HCT-116 colon 88.2% | HCC-2998 colon 112% | KM12 colon 89.2%

O=C(C[P+](c1ccccc1)(c1ccccc1)c1ccccc1)c1ccccc1
inactive: T-47D breast 89.9% | MDA-MB-435 melanoma 98.5% | SW-620 colon 97.3% | MCF7 breast 90.6% | HCT-116 colon 76.8% | HCC-2998 colon 93.9% | KM12 colon 101%

COc1cc([C@@H]2c3cc4c(cc3[C@H](OC3OC5COC(c6ccccc6)OC5C(O)C3O)[C@H]3COC(=O)[C@H]23)OCO4)cc(OC)c1OC (some centres undefined)
inactive: T-47D breast 107% | MDA-MB-435 melanoma 22.7% | SW-620 colon 43.9% | MCF7 breast 10.5% | HCT-116 colon 12.3% | KM12 colon 42.9%
active: HCC-2998 colon -5.24%

CC(=O)Nc1ccc(C(=O)CCl)cc1
inactive: BT-549 breast 58.6% | MDA-MB-435 melanoma 14.4% | HCT-116 colon 32.3% | HCC-2998 colon 102% | KM12 colon 85.7%
active: SW-620 colon -16.6% | MCF7 breast 3.18%

CC1CC(C)(C)OB(OC(C)CC(C)(C)OB2OC(C)CC(C)(C)O2)O1 (centres undefined)
inactive: BT-549 breast 77.7% | MDA-MB-435 melanoma 107% | SW-620 colon 117% | MCF7 breast 96.6% | HCT-116 colon 99.9% | HCC-2998 colon 93.3% | KM12 colon 101%

c1ccc(-c2cc3cc4ccccc4cn3c2)cc1
inactive: MDA-MB-435 melanoma 91.4% | SW-620 colon 89.9% | HCT-116 colon 88% | HCC-2998 colon 121% | KM12 colon 86.2%
